Reference: PubChem BioAssay AID1159580 (chemical genetic matrix, 2015)
Hit rate of the full screen: of about 5,500 compounds, about 2,000 (36%) were called active. Another 18% or so got no clear call; they are omitted. Some of the results follow. A number with no mark means an inactive call. No stated cut-off is given here; in the data, active means normalized growth mostly below about 0.91 (no sharp cut-off); inconclusive means no clear call, values can overlap the other calls; inactive means mostly above about 0.92.

Experiment: chemical genetic growth profiling, strain panel (AID 1159580);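 further: tested at 20 µM; growth read once vehicle control cultures reached saturation at 30 °C; 1 = growth at the plate median or of vehicle wells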
Conditions: growth OD

**Q.** With `O=[N+]([O-])O[C@H]1CO[C@H]2[C@@H]1OC[C@H]2O[N+](=O)[O-]` as the compound, how does the normalized growth (S. cerevisiae deletion strains, locus YJR043C, strain POL32, stronger effect = lower value) read?
**A.** 1.02

**Q.** And the normalized growth (S. cerevisiae deletion strains, locus YJR066W, strain TOR1, stronger effect = lower value)?
**A.** 0.946

**Q.** What about the normalized growth (S. cerevisiae deletion strains, locus YKL009W, strain mrt4, stronger effect = lower value) of the same compound?
**A.** 1.03

**Q.** What about the normalized growth (S. cerevisiae deletion strains, locus YKL068W, stronger effect = lower value) of the same compound?
**A.** 1.01

**Q.** What about the normalized growth (S. cerevisiae deletion strains, locus YKL085W, strain MDH1 (second series), stronger effect = lower value) of the same compound?
**A.** 1.01

**Q.** What about the normalized growth (S. cerevisiae deletion strains, locus YKL085W, strain MDH1, stronger effect = lower value) of the same compound?
**A.** 1.01

**Q.** What about the normalized growth (S. cerevisiae deletion strains, locus YKL160W, strain elf1, stronger effect = lower value) of the same compound?
**A.** 0.98

**Q.** And the normalized growth (S. cerevisiae deletion strains, locus YKL190W, strain CNB1, stronger effect = lower value)?
**A.** 1.02

**Q.** What about the normalized growth (S. cerevisiae deletion strains, locus YKR001C, strain vps1, stronger effect = lower value) of the same compound?
**A.** 1.02

**Q.** What about the normalized growth (S. cerevisiae deletion strains, locus YKR026C, strain gcn3, stronger effect = lower value) of the same compound?
**A.** 0.993

**Q.** And the normalized growth (S. cerevisiae deletion strains, locus YKR091W, strain srl3, stronger effect = lower value)?
**A.** 0.993

**Q.** What about the normalized growth (S. cerevisiae deletion strains, locus YLL001W, strain dnm1, stronger effect = lower value) of the same compound?
**A.** 0.971

**Q.** And the normalized growth (S. cerevisiae deletion strains, locus YLL026W, stronger effect = lower value)?
**A.** 1

**Q.** And the normalized growth (S. cerevisiae deletion strains, locus YLL041C, strain sdh2, stronger effect = lower value)?
**A.** 0.998

**Q.** And the normalized growth (S. cerevisiae deletion strains, locus YLR027C, strain aat2, stronger effect = lower value)?
**A.** 1.01

**Q.** What about the normalized growth (S. cerevisiae deletion strains, locus YLR039C, strain RIC1, stronger effect = lower value) of the same compound?
**A.** 1.05

**Q.** What about the normalized growth (S. cerevisiae deletion strains, locus YLR058C, strain SHM2, stronger effect = lower value) of the same compound?
**A.** 1.01

**Q.** And the normalized growth (S. cerevisiae deletion strains, locus YLR102C, strain apc9, stronger effect = lower value)?
**A.** 1.01

**Q.** And the normalized growth (S. cerevisiae deletion strains, locus YLR113W, strain HOG1, stronger effect = lower value)?
**A.** 0.926

**Q.** And the normalized growth (S. cerevisiae deletion strains, locus YLR221C, strain rsa3, stronger effect = lower value)?
**A.** 0.995

**Q.** What about the normalized growth (S. cerevisiae deletion strains, locus YLR258W, strain gsy2, stronger effect = lower value) of the same compound?
**A.** 0.995

**Q.** What about the normalized growth (S. cerevisiae deletion strains, locus YLR262C, strain YPT6 (second series), stronger effect = lower value) of the same compound?
**A.** 1

**Q.** And the normalized growth (S. cerevisiae deletion strains, locus YLR262C, strain YPT6, stronger effect = lower value)?
**A.** 1.02

**Q.** What about the normalized growth (S. cerevisiae deletion strains, locus YLR268W, strain sec22, stronger effect = lower value) of the same compound?
**A.** 1.04

**Q.** And the normalized growth (S. cerevisiae deletion strains, locus YLR320W, strain mms22, stronger effect = lower value)?
**A.** 0.979

**Q.** And the normalized growth (S. cerevisiae deletion strains, locus YLR330W, strain CHS5, stronger effect = lower value)?
**A.** 1.01

**Q.** And the normalized growth (S. cerevisiae deletion strains, locus YLR342W, strain FKS1 (second series), stronger effect = lower value)?
**A.** 1.04

**Q.** What about the normalized growth (S. cerevisiae deletion strains, locus YLR342W, strain FKS1, stronger effect = lower value) of the same compound?
**A.** 0.995

**Q.** And the normalized growth (S. cerevisiae deletion strains, locus YLR357W, strain rsc2, stronger effect = lower value)?
**A.** 0.983

**Q.** And the normalized growth (S. cerevisiae deletion strains, locus YLR370C, strain arc18, stronger effect = lower value)?
**A.** 0.992

**Q.** What about the normalized growth (S. cerevisiae deletion strains, locus YLR371W, strain rom2, stronger effect = lower value) of the same compound?
**A.** 1

**Q.** And the normalized growth (S. cerevisiae deletion strains, locus YLR384C, strain iki3, stronger effect = lower value)?
**A.** 0.981

**Q.** What about the normalized growth (S. cerevisiae deletion strains, locus YLR418C, strain cdc73, stronger effect = lower value) of the same compound?
**A.** 1.09

**Q.** And the normalized growth (S. cerevisiae deletion strains, locus YML016C, strain PPZ1, stronger effect = lower value)?
**A.** 1.01

**Q.** What about the normalized growth (S. cerevisiae deletion strains, locus YML032C, strain rad52, stronger effect = lower value) of the same compound?
**A.** 1.03

**Q.** What about the normalized growth (S. cerevisiae deletion strains, locus YML120C, strain ndi1, stronger effect = lower value) of the same compound?
**A.** 0.966

**Q.** And the normalized growth (S. cerevisiae deletion strains, locus YML124C, strain tub3, stronger effect = lower value)?
**A.** 1.02

**Q.** And the normalized growth (S. cerevisiae deletion strains, locus YMR058W, strain fet3, stronger effect = lower value)?
**A.** 1

**Q.** What about the normalized growth (S. cerevisiae deletion strains, locus YMR078C, strain ctf18, stronger effect = lower value) of the same compound?
**A.** 1.02

**Q.** What about the normalized growth (S. cerevisiae deletion strains, locus YMR125W, strain sto1, stronger effect = lower value) of the same compound?
**A.** 0.996

**Q.** What about the normalized growth (S. cerevisiae deletion strains, locus YMR129W, stronger effect = lower value) of the same compound?
**A.** 0.988

**Q.** And the normalized growth (S. cerevisiae deletion strains, locus YMR205C, strain PFK2, stronger effect = lower value)?
**A.** 0.963

**Q.** And the normalized growth (S. cerevisiae deletion strains, locus YMR223W, strain ubp8, stronger effect = lower value)?
**A.** 1.05

**Q.** What about the normalized growth (S. cerevisiae deletion strains, locus YMR231W, strain pep5, stronger effect = lower value) of the same compound?
**A.** 1

**Q.** And the normalized growth (S. cerevisiae deletion strains, locus YMR307W, strain GAS1, stronger effect = lower value)?
**A.** 1.05

**Q.** What about the normalized growth (S. cerevisiae deletion strains, locus YNL067W, strain RPL9B, stronger effect = lower value) of the same compound?
**A.** 1.01

**Q.** And the normalized growth (S. cerevisiae deletion strains, locus YNL071W, strain lat1, stronger effect = lower value)?
**A.** 0.996

**Q.** What about the normalized growth (S. cerevisiae deletion strains, locus YNL128W, strain TEP1, stronger effect = lower value) of the same compound?
**A.** 1.03

**Q.** And the normalized growth (S. cerevisiae deletion strains, locus YNL183C, strain NPR1, stronger effect = lower value)?
**A.** 0.955

**Q.** What about the normalized growth (S. cerevisiae deletion strains, locus YNL209W, strain ssb2, stronger effect = lower value) of the same compound?
**A.** 0.994

**Q.** And the normalized growth (S. cerevisiae deletion strains, locus YNL233W, strain BNI4, stronger effect = lower value)?
**A.** 1.01

**Q.** What about the normalized growth (S. cerevisiae deletion strains, locus YNL248C, strain rpa49, stronger effect = lower value) of the same compound?
**A.** 1.01

**Q.** What about the normalized growth (S. cerevisiae deletion strains, locus YNL250W, strain rad50, stronger effect = lower value) of the same compound?
**A.** 1.05

**Q.** And the normalized growth (S. cerevisiae deletion strains, locus YNL271C, strain bni1, stronger effect = lower value)?
**A.** 1.01

**Q.** What about the normalized growth (S. cerevisiae deletion strains, locus YNL298W, strain CLA4, stronger effect = lower value) of the same compound?
**A.** 1.03

**Q.** And the normalized growth (S. cerevisiae deletion strains, locus YNL307C, strain MCK1, stronger effect = lower value)?
**A.** 1.02

**Q.** What about the normalized growth (S. cerevisiae deletion strains, locus YNL322C, strain KRE1 (second series), stronger effect = lower value) of the same compound?
**A.** 0.979

**Q.** What about the normalized growth (S. cerevisiae deletion strains, locus YNR049C, strain mso1, stronger effect = lower value) of the same compound?
**A.** 0.981

**Q.** And the normalized growth (S. cerevisiae deletion strains, locus YNR052C, strain pop2, stronger effect = lower value)?
**A.** 1.02

**Q.** And the normalized growth (S. cerevisiae deletion strains, locus YOL006C, strain TOP1, stronger effect = lower value)?
**A.** 1.01

**Q.** What about the normalized growth (S. cerevisiae deletion strains, locus YOL012C, strain htz1) of the same compound?
**A.** 1.04

**Q.** What about the normalized growth (S. cerevisiae deletion strains, locus YOL147C, strain pex11, stronger effect = lower value) of the same compound?
**A.** 1.02

**Q.** What about the normalized growth (S. cerevisiae deletion strains, locus YOR001W, strain rrp6, stronger effect = lower value) of the same compound?
**A.** 1.01

**Q.** And the normalized growth (S. cerevisiae deletion strains, locus YOR061W, strain CKA2, stronger effect = lower value)?
**A.** 1.01

**Q.** What about the normalized growth (S. cerevisiae deletion strains, locus YOR069W, strain VPS5, stronger effect = lower value) of the same compound?
**A.** 1.01

**Q.** And the normalized growth (S. cerevisiae deletion strains, locus YOR070C, strain gyp1, stronger effect = lower value)?
**A.** 1

**Q.** What about the normalized growth (S. cerevisiae deletion strains, locus YOR080W, strain dia2, stronger effect = lower value) of the same compound?
**A.** 0.994

**Q.** What about the normalized growth (S. cerevisiae deletion strains, locus YOR083W, strain WHI5, stronger effect = lower value) of the same compound?
**A.** 0.977

**Q.** And the normalized growth (S. cerevisiae deletion strains, locus YOR106W, strain vam3, stronger effect = lower value)?
**A.** 1

**Q.** What about the normalized growth (S. cerevisiae deletion strains, locus YOR136W, strain idh2, stronger effect = lower value) of the same compound?
**A.** 1.02

**Q.** What about the normalized growth (S. cerevisiae deletion strains, locus YOR144C, strain elg1, stronger effect = lower value) of the same compound?
**A.** 1.02

**Q.** And the normalized growth (S. cerevisiae deletion strains, locus YOR184W, strain ser1, stronger effect = lower value)?
**A.** 1.03

**Q.** What about the normalized growth (S. cerevisiae deletion strains, locus YOR231W, strain MKK1, stronger effect = lower value) of the same compound?
**A.** 0.837 (active)

**Q.** What about the normalized growth (S. cerevisiae deletion strains, locus YOR265W, strain rbl2, stronger effect = lower value) of the same compound?
**A.** 0.994

**Q.** And the normalized growth (S. cerevisiae deletion strains, locus YOR270C, strain vph1, stronger effect = lower value)?
**A.** 1.02

**Q.** What about the normalized growth (S. cerevisiae deletion strains, locus YOR290C, strain snf2, stronger effect = lower value) of the same compound?
**A.** 0.939

**Q.** And the normalized growth (S. cerevisiae deletion strains, locus YOR316C, strain cot1, stronger effect = lower value)?
**A.** 1.01

**Q.** And the normalized growth (S. cerevisiae deletion strains, locus YPL051W, strain arl3, stronger effect = lower value)?
**A.** 0.985

**Q.** What about the normalized growth (S. cerevisiae deletion strains, locus YPL078C, strain atp4, stronger effect = lower value) of the same compound?
**A.** 0.979

**Q.** What about the normalized growth (S. cerevisiae deletion strains, locus YPL106C, strain sse1, stronger effect = lower value) of the same compound?
**A.** 0.949

**Q.** What about the normalized growth (S. cerevisiae deletion strains, locus YPL240C, strain hsp82, stronger effect = lower value) of the same compound?
**A.** 1

**Q.** And the normalized growth (S. cerevisiae deletion strains, locus YPL256C, strain CLN2, stronger effect = lower value)?
**A.** 0.938

**Q.** What about the normalized growth (S. cerevisiae deletion strains, locus YPR119W, strain clb2, stronger effect = lower value) of the same compound?
**A.** 1.02

**Q.** What about the normalized growth (S. cerevisiae deletion strains, locus YPR141C, strain kar3, stronger effect = lower value) of the same compound?
**A.** 1.02

**Q.** What about the normalized growth (S. cerevisiae deletion strains, locus YPR163C, strain tif3, stronger effect = lower value) of the same compound?
**A.** 1.01

**Q.** And the normalized growth (S. cerevisiae deletion strains, locus YPR167C, strain met16, stronger effect = lower value)?
**A.** 1.02

**Q.** And the normalized growth (S. cerevisiae deletion strains, strain wtn01, stronger effect = lower value)?
**A.** 1.05

**Q.** What about the normalized growth (S. cerevisiae strains, strain wild type, stronger effect = lower value) of the same compound?
**A.** 1.02
